Compound activity: PubChem BioAssay, National Center for Advancing Translational Sciences (NCATS)
Shown are actives, neighbours in structure and some others; about 12% of the full set was active somewhere.
RORg inh: inhibitors of mouse ROR gamma transcriptional activity; 310,000 tested, 5.4% active; Potency, µM (series often up to 53.6 µM), for the others: top-dose activity change, negative = inhibition, actives largely listed as inhibitors; Drosophila S2 Gal4-RORgamma UAS-luciferase reporter, 20 h; P51450; also: nearly all actives have a fitted effect of over 60% in size
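Schneider cells (Drosophila), stable Gal4 DBD–ROR gamma + UAS-luc; 1 hr cmpd preincubation; Cu2+ induction 700 uM final; 20 hr ambient; luminescence.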
Gal4-VP16 FLuc: counter-screen for ROR gamma inhibitors: Gal4-VP16 reporter; Drosophila S2 Gal4-VP16 UAS-luciferase, luminescence, 20 h; Potency, µM (titrated, usually from 53.6 µM), inactives show at the highest dose activity, negative = inhibition, most hits filed as inhibitors; 310,000 tested, 3.5% active; AID 2546;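 also: Gal4-VP16 expression switched on by copper sulfate through the metallothionein promoter; nearly all actives have a fitted effect of over 50% in size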
Sfp PPTase inh: Sfp phosphopantetheinyl transferase inhibition | Q9F4F7 | Biochemical Sfp PPTase activity, qHTS | Potency, µM, inactives show largest response in the series, negative = inhibition, actives largely listed as inhibitors | 310,000 tested, 3.5% active;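 also: the enzyme is Sfp with the accession as filed and its product quenches rhodamine fluorescence; 0% = enzyme reaction without inhibitor and -100% = no enzyme wells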
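Sfp 15 nM + cpd, 15 min RT; start w/ rhodamine-CoA 5 uM, BHQ-2-YbbR 12.5 uM (final); 50 mM Hepes pH 7.6, 10 mM MgCl2, 0.01% NP-40, 0.01% BSA; read 525/598 nm at 0 and 30 min.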
PLK1 PBD block: PLK1 (human) polo-box domain binding inhibition; P53350; Plk1 PBD binding of FITC phosphopeptide, fluorescence polarization; Potency, µM, without a hit: max response, negative = inhibition, hits mostly inhibitors; 360,000 tested, 2.8% active; AID 720504; also: series mostly up to about 57 µM; nearly all actives have a fitted effect of over 65% in size
Target sequence (P53350 whole entry, looked up, the tested form may be a part): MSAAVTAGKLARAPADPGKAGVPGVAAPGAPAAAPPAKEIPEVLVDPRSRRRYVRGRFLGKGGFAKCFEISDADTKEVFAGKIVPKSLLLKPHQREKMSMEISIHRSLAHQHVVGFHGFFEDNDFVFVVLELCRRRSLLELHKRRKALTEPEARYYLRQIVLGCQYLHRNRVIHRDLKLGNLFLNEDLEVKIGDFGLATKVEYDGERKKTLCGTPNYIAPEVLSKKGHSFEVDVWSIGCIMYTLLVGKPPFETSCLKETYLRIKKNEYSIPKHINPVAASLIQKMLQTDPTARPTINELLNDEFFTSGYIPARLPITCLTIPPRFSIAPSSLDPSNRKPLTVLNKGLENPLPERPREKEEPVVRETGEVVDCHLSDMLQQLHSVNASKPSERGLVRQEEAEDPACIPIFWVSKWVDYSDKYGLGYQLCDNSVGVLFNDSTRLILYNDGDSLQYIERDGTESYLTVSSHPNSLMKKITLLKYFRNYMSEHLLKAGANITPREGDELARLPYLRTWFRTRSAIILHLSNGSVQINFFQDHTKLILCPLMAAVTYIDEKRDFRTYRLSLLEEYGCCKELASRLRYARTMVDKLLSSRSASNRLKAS
ALDH1A1 block: blocks purified human ALDH1A1 activity; Purified ALDH1A1, NADH fluorescence, propionaldehyde substrate; Potency, µM (highest dose often 75.3 µM), without a hit: at the top dose activity, negative = inhibition, actives largely listed as inhibitors; 220,000 tested, 7.3% active; active = well fitted inhibition curve with a large enough effect, not every such curve was filed as active; inconclusive = small, poorly fitted or top-dose-only effect, or another doubt; inactive = no such curve, though single readings can be large or run the other way;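 also: plate controls were no enzyme wells and a reference inhibitor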
* marks the source's active call; other numbers are inactive results; ? = inconclusive; · = not tested or not shown; [ ] = another dose, or the depositor's remark. Unless noted, calls follow the shape of the dose curve; as a rule, active = well fitted curve in the direction sought with a large enough effect; inconclusive = small, poorly fitted or top-dose-only effect, or another doubt; inactive = no such curve, though single readings can be large; an effect the other way counts as inactive or inconclusive. Unless noted, % is scaled to controls: 0 for no effect and ±100 for the full control effect; potency is read from the fitted curve at half-maximal effect.

SMILES | RORg inh | Gal4-VP16 FLuc | Sfp PPTase inh | PLK1 PBD block | ALDH1A1 block
CCN(C(=O)CN1C(=O)NC2(CCCC2)C1=O)c1nc2c(C)cccc2s1 | · | · | · | 2% | ·
Cc1nnc(SCC(=O)Nc2ccc(N3CCOCC3)cc2)n1-c1ccccc1 | 3% | -11% | ? | -14% | -6%
COc1cc(/C=N/NC(=O)c2ccncc2)c([N+](=O)[O-])cc1OC | -4% | -11% | 7% | 0% | ·
O=[N+]([O-])c1ccc(S(=O)(=O)Nc2ccc3c(c2)OCCO3)cc1 | 4%[1.91 µM] | -1% | ? | 24µM* | ·
COc1ccccc1-c1nccc(NCc2cnc(C)cn2)n1 | 1% | 5% | 50µM* | · | 3%
O=C(NCCc1nc2ccccc2[nH]1)c1cc([N+](=O)[O-])cc([N+](=O)[O-])c1 | ? | -17% | ? | -1% | 13%
COc1ccc(CC2=CC(=O)c3ccccc3C2=O)cc1 | 7.1µM* | 10µM* | 25µM* | ? | ·
Cc1ccc(-c2csc3nc[nH]c(=S)c23)cc1 | 0.025µM* | 0.014µM* | 4% | -11% | 8%
O=C1CC(N(C(=O)c2ccco2)c2ccc(F)cc2)C(=O)N1c1ccc(F)cc1 (configuration not stated) | 1% | 2% | 10% | 6% | -12%
CCCS(=O)(=O)NC(=O)C1(C)CCCN(C(=O)COc2ccccc2)C1 (configuration not stated) | · | · | · | 7% | ·
COc1ccc(C2/C=C\CN(C(=O)c3ccccc3)C(C)C(=O)N2Cc2ccc(F)cc2)cc1 (configuration not stated) | -20% | -16% | -6% | · | ·
COc1ccc(NC(=S)N/N=C2\CC(C)(C)Oc3ccc(O)cc32)cc1 | 6.3µM* | 5.6µM* | -3% | -14% | ?
CC(Oc1cccc(Cl)c1)C(=O)Nc1nc(-c2ccccn2)cs1 (configuration not stated) | · | · | · | 19µM* | ·
N#CC(C#N)=C1C=CC=CN1/C(=C\c1ccco1)C(=O)c1ccccc1 | 5µM* | 1.8µM* | 16µM* | 12µM* | -7%
CCOC(=O)c1nn(-c2ccc(F)cc2)c(-c2ccccc2)c1C(=O)c1ccccc1 | 2% | -3% | 0% | -8% | 11µM*
CCC(=O)NCCC(c1ccco1)c1ccccc1OC (configuration not stated) | 4% | ? | 11µM* | -9% | -3%
CC(=O)OC1CC[C@@]2(C)C(CC[C@@]3(C)C2CC=C2C4CC(C)(C)CC[C@]4(C(=O)O)CC[C@@]23C)C1(C)C (some centres not stated) | 12% | -1% | -1% | · | 5%
COC(=O)CC1[C@@]2(C)C[C@@]34OC5(C)OC6(CC[C@@]7(C)C(c8ccoc8)OC(=O)C(C(C)=O)C7[C@]6(O5)C(O)[C@@]3(O)C2O)[C@]14C (some centres not stated) | 4% | -5% | -5% | · | -3%
COC(=O)C(C(C)=O)C1=C/C(=N\S(=O)(=O)c2ccc(C)cc2)c2ccccc2C1=O (configuration not stated) | -20% | ? | ? | 28µM* | ?
Cc1ccccc1NC(=O)CN1C(=O)COc2ccc(Cl)cc21 | -16% | 1% | 20% | 24µM* | 2%
Cc1ccc2oc(=O)c3c4cc(O)c(O)c(C)c4oc3c2c1 | ? | -16% | 15% | · | 8%
COCCN(C(=O)C1CC1)c1nnc(-c2ccc(C)cc2)s1 | ? | 8% | 6% | -7% | ?
CN(CC(=O)Nc1ccc(F)c(F)c1F)C(=O)C1CCCN1C(=O)c1cccs1 (configuration not stated) | · | · | · | -6% | ·
O=C1c2ccccc2C(O)(Cc2ccccc2)N1C1CCCCC1 (configuration not stated) | 3% | 5% | -5% | -4% | 22µM*
COc1ccc(C(O)c2nc(-c3cccc(O)c3)cs2)cc1 (configuration not stated) | · | · | · | -7% | ·
SMILES | RORg inh | Gal4-VP16 FLuc | Sfp PPTase inh | PLK1 PBD block | ALDH1A1 block
COC(=O)NC1CCS(=O)(=O)C1 (configuration not stated) | -44% | -6% | -17% | 0% | 0%
O=C(N/N=C/c1ccoc1)c1ccccc1Br | 0% | -12% | 8% | -5% | ·
COc1cc(C=O)c([N+](=O)[O-])cc1OC | -42% | 21% | -4% | · | 11µM*
COc1ccc(-c2cn3c(C)c(C(=O)Nc4ccncc4)sc3n2)cc1 | -20% | 13µM* | 45µM* | 2% | ?
Cc1cc(=O)oc2ccc(OCC(=O)N3CCc4ccccc43)cc12 | 0% | 4% | 6% | -11% | 16µM*
CN(N=Cc1cccc2cccnc12)c1ccc([N+](=O)[O-])cc1[N+](=O)[O-] | · | · | · | -15% | ·
Cc1ccc(-c2csc(NCCn3c(-c4ccncc4)nc4ccccc43)n2)cc1 | -12% | -8% | -9% | 0% | ·
O=C(O)CCCc1ccc2ccccc2c1 | · | · | · | · | -5%[13.5 µM]
O=C1c2ccccc2C(=O)C12OC2c1ccc(Cl)cc1Cl (configuration not stated) | 10µM* | ? | -13% | -27% | 25µM*
COc1ccccc1-c1cc(C(=O)N/N=C/c2ccc(C)o2)c2ccccc2n1 | · | · | ? | -10% | ·
Cn1c(Sc2ccc(C(=O)O)cc2[N+](=O)[O-])nnc1-c1ccccc1 | -2% | 0%[10 µM] | 10% | 4.2µM* | 7%
Cc1n[nH]c2c([N+](=O)[O-])c(=O)[nH]c(=O)n12 | · | · | · | -1% | ·
S=C(NCCCc1ccccc1)NCc1ccccc1 | 6.3µM* | 11µM* | 15% | 1% | ·
O=Cc1ccc(C(=O)OCC(=O)NCc2ccco2)cc1 | · | · | · | -6% | ·
C=CCN1CCN(C(c2ccc(Cl)cc2)c2nnnn2CCc2ccc(OC)c(OC)c2)CC1 (configuration not stated) | ? | 7% | 4% | -12% | -4%
NC(Cc1ccc(C(F)(F)F)cc1)c1csc(Nc2ccc(C(=O)NCc3ccco3)cn2)n1 (configuration not stated) | · | · | · | -2% | ·
CC(=O)N1CCN(Cc2nc3cc(NC(=O)COc4cccc(C)c4)ccc3n2C)CC1 | 23% | 11% | -23% | -12% | ·
COc1ccc(/C=N/OCC(=O)N=Nc2c(O)[nH]c3ccc(Br)cc23)cc1OC | -23% | ? | -14% | -5% | 3%
CC(=O)c1ccccc1NC(=O)COC(=O)c1ccccc1NC(=O)c1ccccc1 | 35% | 2% | 28µM* | -5% | -2%
O=S(=O)(c1cnc(Cl)c(Br)c1)N1CCN(c2ncccn2)CC1 | 0% | 1% | 16% | -25% | 0.35µM*
Cc1ccc(NC2c3ccccc3C(=O)N2CCN2CCOCC2)cc1 (configuration not stated) | 5% | -5% | -3% | -9% | 1µM*
CC(C)CCn1cnc2c(c1=O)c1nc3ccccc3nc1n2Cc1ccc2c(c1)OCO2 | 11% | -8% | 8% | -6% | ?
